# System: Plasmodium falciparum
# Assay: GSK_TCMDC: Inhibition of Plasmodium falciparum 3D7 in whole red blood cells, using parasite LDH activity as an index of growth. Test compounds present at 2uM
# Type: functional
row,SMILES,Inhibition
1,CC(C)COc1ccc(Cl)cc1Cc1nc(-c2nc3cccc(CN4CCN(C)CC4)c3[nH]2)cs1,99%
2,CCOC(=O)c1ccc(NC(=O)N[C@@H](Cc2ccccc2)C(=O)NC2CCN(Cc3ccc(O)cc3)C2)cc1 (stereo not given in full),95%
3,Cc1ccc(Nc2nccc(NCC(O)c3cccc(F)c3)n2)cc1 (stereo not given),95%
4,COc1cc2nc(Nc3ccc4c(ccn4Cc4ccccc4)c3)nc(Nc3ccc4c(ccn4Cc4ccccc4)c3)c2cc1OC,89%
5,Cc1nn(-c2ccnc3cc(Cl)ccc23)c(C)c1C(=O)NCc1cc(Cl)cc(Cl)c1,97%
6,CCCN1CCN(Cc2ccc(C(=O)Nc3ccc(Cl)cc3)cc2)CC1.O=C(O)C(F)(F)F,94%
7,Cc1cc(OCCCN2CCCCC2)ccc1NC(=O)COc1ccc(Cl)cc1C(=O)c1cc(C#N)cc(C(F)(F)F)c1,87%
8,O=C(Nc1cccc(Cl)c1)N[C@H]1CCN(Cc2ccc(OCCCN3CCCCC3)cc2)C1,99%
9,Cc1ccc(-c2cccc3c(NC(=O)Nc4ccc5nccc(N6CCN(C)CC6)c5c4)cccc23)cn1.Cl,90%
10,Cl.Clc1ccc(OCc2ccccc2)c(Cc2ccc(-c3nc4cnccc4[nH]3)o2)c1,99%
11,O=C(Nc1cccc(CN2CCCN(Cc3ccsc3)CC2)c1)c1ccc(Cl)c(Cl)c1.O=C(O)C(F)(F)F,98%
12,Cc1cc(C)c2ncc(C(=O)O)c(O)c2c1,93%
13,CCC(CC)C(CC(=O)NC(C)(C)CCc1ccccc1OC)Nc1ccc(C#N)c2ccccc12 (stereo not given),93%
14,CN1CCN(Cc2ccc(-c3ccc4c(Nc5cc(O)c(F)cc5Cl)ccnc4c3)o2)CC1,100%
15,Cn1ccc(C(=O)Nc2ccc3c(c2)CN(Cc2ccc(N4CCCC4)o2)CCC3)n1.O=CO,80%
16,COc1cc(Nc2nccc(-c3c(-c4cccc(NC(=O)c5c(F)cccc5F)c4)nn4ccccc34)n2)cc(OC)c1OC,98%
17,CCCCCc1ccc(N2C(N)=NC(N)=NC2(C)C)cc1.Cl,95%
18,CN(Cc1cc(C(F)(F)F)cc(C(F)(F)F)c1)C(=O)C(Cc1ccc(F)cc1)C1CCCNC1 (stereo not given),96%
19,Cl.NC(=O)c1cccc(Nc2nccc(Nc3ccc(Oc4cccc(Cl)c4)c(Cl)c3)n2)c1,93%
20,CC(=O)Nc1cccc(C(=O)Nc2ccc(-c3cccc(-c4nc5cc(C(F)(F)F)ccc5[nH]4)c3)cc2)c1,100%

row,SMILES,Inhibition
1,Cl.Clc1ccc(C2CCN(CCCOc3ccc4c(c3)CCNCC4)CC2)cc1,98%
2,Cc1cccc2nc(-c3ccc(-c4ccc(CNC(C)C)cc4)cc3)[nH]c12.O=C(O)C(F)(F)F,99%
3,CN(C)c1nc(NN=Cc2cc(Cl)ccc2O)nc(Nc2ccc(F)cc2)n1,94%
4,COc1ccc(NC(=O)/C=C/c2ccccc2Cl)cc1OCCN1CCC(O)(c2ccc(Cl)c(C(F)(F)F)c2)CC1.Cl,100%
5,Cc1noc(-c2ccc(N3CCC(C(=O)N4CCN(C(C)C)CC4)CC3)cc2)n1.Cl,95%
6,CC(Oc1c(C2CCN(CCCCNC(=O)c3ccc(-c4ccc(C#N)cc4)cc3)CC2)ccc2c1CCCC2)C(N)=O (stereo not given),100%
7,COc1cc(NC(=O)N2CCOC(CCN3CCC4(CCc5ccccc54)CC3)(c3ccc(Cl)c(Cl)c3)C2)cc(OC)c1 (stereo not given),87%
8,O=C(O)C(F)(F)F.c1cc(CN2CCN(c3ccncc3)CC2)cc(-c2cccc(-c3nc4ccccc4[nH]3)c2)c1,100%
9,O=C(O)C(F)(F)F.O=S(=O)(/C=C/c1ccccc1)N(Cc1ccc(-c2ccc(CNCCc3ccccn3)cc2)cc1)CC1CCCCN1 (stereo not given),100%
10,Fc1cccc(C=NN=c2cc[nH]c3ccccc23)c1,100%
11,COc1ccccc1-c1nc2nc(N)nc(N)c2nc1-c1ccccc1OC,84%
12,CC[C@H]1CN(C/C=C/c2ccc(OC)cc2)CC[C@H]1CCCc1ccnc2ccc(O)cc12,99%
13,CC(C)=CCc1c(-c2ccc(O)cc2O)oc2c3c(cc(O)c2c1=O)OC(C)(C)C=C3 [MORUSIN],89%
14,Cc1cccc2nc(-c3ccc(-c4cccc(CN5CCCC(N)C5)c4)s3)[nH]c12.O=C(O)C(F)(F)F (stereo not given),100%
15,CNC(=O)/C=C/c1cc(NC(=O)Nc2cc(C)nc3c(F)cccc23)ccc1OC,98%
16,CN(C)c1ccc(-c2csc(C(=O)NC3CCCCN(CCC(C)(C)C)C3)c2)cc1.O=C(O)C(F)(F)F (stereo not given),91%
17,c1ccc2cc3c(Nc4ccc(N5CCCCCC5)cc4)ccnc3cc2c1,94%
18,CN1CCc2cc(NS(=O)(=O)c3ccc(-c4ccc(Cl)s4)cc3)c(N3CCCCC3)cc2CC1.Cl,98%
19,O=C(NCc1cccc2ccccc12)c1ccc(CNC2CCN(Cc3ccccc3)CC2)cc1.O=C(O)C(F)(F)F,100%
20,CC(C)c1ccc(CN2CCC(CNC(=O)c3cc(-c4cccc(Cl)c4)cs3)C2)cc1.O=C(O)C(F)(F)F (stereo not given),99%

# From ChEMBL document CHEMBL1157539, “Thousands of chemical starting points for antimalarial lead identification” (Nature, 2010)
